The full ranking holds about 33,000 sequences; the median of “E-score (-0.5 to 0.5)” is about -0.021, and the highest 2% start at about 0.32. The list comes from a sample in which the highest values are over-represented; it also holds similar and randomly drawn sequences.
Each sequence was assayed against T1, Zap1 (UniProt P47043) (assay: PBM E-score (8-mer binding enrichment) (E-score (-0.5 to 0.5)); higher = stronger / more preferred TF binding). Conditions: protein concentration: 200 nM; construct: GST-full length.
T1 sequence: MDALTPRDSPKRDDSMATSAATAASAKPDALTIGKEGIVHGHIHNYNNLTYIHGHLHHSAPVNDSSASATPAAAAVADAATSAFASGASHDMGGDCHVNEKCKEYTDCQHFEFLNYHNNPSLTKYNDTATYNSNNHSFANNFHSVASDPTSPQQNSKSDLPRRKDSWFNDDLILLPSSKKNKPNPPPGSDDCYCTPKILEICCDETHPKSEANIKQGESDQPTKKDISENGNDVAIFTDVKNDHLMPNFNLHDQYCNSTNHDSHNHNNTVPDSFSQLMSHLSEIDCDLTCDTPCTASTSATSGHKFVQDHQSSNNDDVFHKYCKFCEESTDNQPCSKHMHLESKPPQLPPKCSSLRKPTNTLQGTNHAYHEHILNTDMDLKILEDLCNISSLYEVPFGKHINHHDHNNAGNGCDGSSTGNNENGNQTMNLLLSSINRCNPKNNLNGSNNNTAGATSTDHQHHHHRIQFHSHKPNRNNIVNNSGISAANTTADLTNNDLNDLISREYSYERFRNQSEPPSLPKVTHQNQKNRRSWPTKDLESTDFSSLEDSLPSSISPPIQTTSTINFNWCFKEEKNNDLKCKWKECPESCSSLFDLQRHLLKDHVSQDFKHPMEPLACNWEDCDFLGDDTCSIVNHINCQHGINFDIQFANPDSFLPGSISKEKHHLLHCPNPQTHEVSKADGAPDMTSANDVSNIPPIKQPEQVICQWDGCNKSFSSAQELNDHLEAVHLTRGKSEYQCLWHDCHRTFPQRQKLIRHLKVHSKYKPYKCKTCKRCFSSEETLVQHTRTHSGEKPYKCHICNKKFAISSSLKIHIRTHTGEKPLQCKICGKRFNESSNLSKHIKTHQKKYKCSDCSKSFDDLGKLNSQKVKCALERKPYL
Procedure, shortened: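 Using PURExpress in vitro transcription/translation, GST-tagged yeast transcription factors were made in full-length or DNA-binding-domain form. These were applied at about 100-200 nM to double-stranded universal all-10-mer Agilent arrays, and bound protein was detected with fluorescent anti-GST. Scans were normalised with masliner before the Universal PBM Analysis Suite assigned E-scores to ungapped eight-base words pooled with their reverse complements.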

Row | Sequence | PBM E-score
1 | ACCCACCT | 0.213
2 | TACGACGA | -0.0483
3 | CGGTACTA | 0.0114
4 | TACCATAA | 0.367
5 | ACCGGTTG | 0.119
6 | GGTCATGA | 0.346
7 | CGAGAAAC | 0.0891
8 | AATAAGAA | 0.208
9 | CCAGATGA | -0.0669
10 | GCCTTGAA | 0.0337
11 | AGGATTAA | -0.0423
12 | AACCTAGG | 0.232
13 | GAGGGTCC | 0.134
14 | ACCTACCA | 0.126
15 | AGGGACTA | -0.104
16 | CAAGTGTC | -0.0245
17 | CAACCCGC | 0.251
18 | ACCCCCAA | -0.0064
19 | CGGGGTAA | 0.299
20 | GTCTCCCA | -0.252
21 | ACCTGAGT | 0.0343
22 | CCCTAAGA | 0.263
23 | ACCTGTTG | 0.265
24 | GAGCTATA | -0.233
25 | AGCTAAAC | -0.144

Row | Sequence | PBM E-score
26 | ACCTTATG | 0.314
27 | CAGGTGTC | -0.0194
28 | ACCCTCGG | 0.329
29 | AACCCGAT | 0.31
30 | AAGTAACA | -0.0158
31 | CAGAGATC | -0.134
32 | GACCCCGA | 0.244
33 | AAATGACC | 0.317
34 | GGGGGGTA | -0.0438
35 | TGGATTAA | 0.0758
36 | ACAACCTG | 0.23
37 | AAGCCTGT | -0.128
38 | GACCCCAC | 0.243
39 | ATAACATA | 0.146
40 | CTATGATA | 0.00378
41 | ACATTTGC | -0.00108
42 | TAGGACGA | -0.113
43 | CCAGCACA | -0.00996
44 | GAAACTCC | -0.206
45 | GCAACCAC | 0.269
46 | AGGGTTCA | 0.146
47 | AGGTCTGA | -0.0295
48 | ACCCTAGG | 0.428
49 | ATGACCGA | 0.0244
50 | AACCTTAT | 0.312

Row | Sequence | PBM E-score
51 | ACCCTCAT | 0.267
52 | AACCCGGG | 0.324
53 | TAACCCCA | 0.424
54 | ACCCTTCA | 0.341
55 | ACTATAGG | 0.0613
56 | CTTACCAA | 0.0782
57 | AAAACATA | 0.0671
58 | AACGGTCG | 0.114
59 | TGAACCCA | 0.242
60 | GAGGGTGC | 0.138
61 | TACCCCGA | 0.34
62 | CGCCACTC | -0.113
63 | TAACCCGA | 0.345
64 | AACCCTCG | 0.292
65 | AGGTGCAA | 0.0924
66 | ACACTGGC | -0.0599
67 | ACGTCACT | -0.246
68 | TACAACAA | 0.276
69 | GATCGTAC | -0.069
70 | GCTCTCTA | -0.246
71 | CCCCGTAA | 0.16
72 | TATACTAA | 0.0714
73 | GGAGGGTA | 0.346
74 | CGGGTTTC | 0.289
75 | GGGCTTAA | -0.0211

Row | Sequence | PBM E-score
76 | ACTAGAGG | -0.0174
77 | ATTAATAA | 0.21
78 | ACCTTGCT | 0.218
79 | AACCTTGT | 0.229
80 | ATAACCCG | 0.442
81 | AACCTTAC | 0.318
82 | AGTCCTCG | -0.272
83 | AAATAACA | 0.0357
84 | AATCACAC | 0.0533
85 | AGGTACGA | -0.0106
86 | ACCCTCGT | 0.358
87 | AACCGGTA | 0.0841
88 | CCGGTAAC | 0.316
89 | ACCCTTGG | 0.365
90 | CTACTCGC | -0.18
91 | CGACCCTA | 0.328
92 | CGGTAACC | 0.47
93 | CCCCCGAA | -0.164
94 | GCGTTACC | 0.0732
95 | CGAGGGGC | 0.0476
96 | TAACCGTA | 0.31
97 | ACCTTAAC | 0.358
98 | ATAACCTA | 0.458
99 | GTTGAGAA | -0.027
100 | AGCACCCA | -0.0894

Row | Sequence | PBM E-score
101 | AAACGCCG | -0.159
102 | CAAGTGTA | -0.0404
103 | GAATGGTA | 0.202
104 | ATCCTTGG | -0.139
105 | GCCTTACC | 0.0234
106 | ACGCAACC | 0.316
107 | AAATTCCT | -0.0586
108 | CTCGAAGA | 0.0261
109 | GGAGGGGA | -0.0565
110 | AGGTACAA | 0.15
111 | AGAGGTCA | 0.41
112 | ACAAGAGA | -0.043
113 | CCCCTAGG | 0.16
114 | AGTGACCG | 0.115
115 | AAGGTCGA | 0.176
116 | GAAAGGTC | 0.294
117 | GCTGGGGA | -0.0703
118 | GCTGAGAA | -0.156
119 | GAACCCCA | 0.291
120 | GATAGCTA | -0.298
121 | GAAGGTGC | 0.0253
122 | GAATGACC | 0.338
123 | ACATACCT | 0.118
124 | TACCGCGA | 0.328
125 | ACAGATCA | 0.0477

Row | Sequence | PBM E-score
126 | ACCCCGGG | 0.34
127 | GAACCTCA | 0.189
128 | AGTGGTTC | 0.129
129 | AAGGTCAC | 0.417
130 | ACCCACAA | 0.353
131 | ACCCTATC | 0.276
132 | GTATAGCA | -0.104
133 | AACTAAAC | 0.181
134 | AATAACCG | 0.421
135 | CTGAAGCC | -0.31
136 | AAGAACTC | 0.0396
137 | CTTCAAAA | 0.0592
138 | AGCGTTAG | -0.147
139 | CTAACCCA | 0.326
140 | AGGTACCC | 0.451
141 | GGACAGCC | -0.0735
142 | CGTGACGC | -0.134
143 | GACCTTGC | 0.133
144 | CCTCTTGA | 0.148
145 | CTCCTTTC | -0.0488
146 | AAGCTTGT | 0.15
147 | ACCTTTCT | 0.372
148 | CGGGTACA | 0.122
149 | AGAACCGG | -0.0565
150 | AGGTCAAG | 0.277

Row | Sequence | PBM E-score
151 | AGGGTGGG | 0.334
152 | TAAACCGA | -0.0627
153 | AAACCTTA | 0.288
154 | CAACCGCA | 0.106
155 | ACCGCAAA | 0.205
156 | GGTAACGA | 0.294
157 | GGCCAGTA | 0.177
158 | AGGGTGAA | 0.0968
159 | CTGTTACC | 0.248
160 | CCTTATAG | 0.262
161 | AGTCTAGA | -0.295
162 | CACCGGTA | 0.188
163 | AAGGTCTC | 0.162
164 | GAACCTAA | 0.194
165 | AGATTTGC | -0.0426
166 | AATACCCA | 0.158
167 | GGTAACCA | 0.461
168 | TAGAGTCA | -0.166
169 | CTTAATCC | -0.131
170 | CGGGTATC | 0.252
171 | AGGTTGTG | 0.349
172 | CAGGCTAG | -0.141
173 | TTTCAAAA | 0.321
174 | GAGTTGCA | -0.0948
175 | CGGACTTC | -0.17
